Some of the results follow. Activity calls are given as the source filed them. No stated cut-off is given here; in the data, active means activation above about 18%; inactive means the rest.
target: Mu-type opioid receptor (Homo sapiens) + Delta-type opioid receptor (Homo sapiens) (UniProt P35372+P41143); assay: agonists of MOR-DOR heterodimerization, confirmation, cell-based, luminescence (AID 504904); conditions: cells, luminescence complementation, at 9.3 µM, stronger effect = higher value;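 further: 0% = vehicle-treated cells and 100% = reference agonist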
Sequence (P35372 whole entry, looked up): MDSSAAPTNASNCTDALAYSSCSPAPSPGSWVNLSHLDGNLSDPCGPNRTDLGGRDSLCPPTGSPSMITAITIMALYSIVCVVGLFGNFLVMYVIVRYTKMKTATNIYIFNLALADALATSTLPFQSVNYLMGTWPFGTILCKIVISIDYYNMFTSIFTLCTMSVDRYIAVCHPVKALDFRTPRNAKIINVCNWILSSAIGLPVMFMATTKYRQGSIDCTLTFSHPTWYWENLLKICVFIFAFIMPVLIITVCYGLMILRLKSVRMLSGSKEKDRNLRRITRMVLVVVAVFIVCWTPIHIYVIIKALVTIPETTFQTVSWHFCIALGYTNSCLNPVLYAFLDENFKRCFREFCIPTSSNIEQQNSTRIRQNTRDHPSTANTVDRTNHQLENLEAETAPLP
Sequence (P41143 whole entry, looked up): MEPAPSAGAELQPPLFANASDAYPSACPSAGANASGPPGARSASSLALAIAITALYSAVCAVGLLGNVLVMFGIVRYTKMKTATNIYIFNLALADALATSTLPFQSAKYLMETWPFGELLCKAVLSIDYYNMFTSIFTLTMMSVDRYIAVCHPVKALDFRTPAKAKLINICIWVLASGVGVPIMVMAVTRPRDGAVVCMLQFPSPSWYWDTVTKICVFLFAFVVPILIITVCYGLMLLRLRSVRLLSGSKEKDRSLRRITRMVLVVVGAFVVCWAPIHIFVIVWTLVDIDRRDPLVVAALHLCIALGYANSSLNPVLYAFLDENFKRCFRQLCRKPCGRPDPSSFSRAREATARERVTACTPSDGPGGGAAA

activation, inactive:
COc1cccc(/C=N/Nc2cc(C)nc(-c3ccccc3O)n2)c1O -1.59%
CN(CC(=O)Nc1ccc(Cl)cc1)C(=O)c1ccc(COc2ccccc2)cc1 0.49%
N#C/C(=C(/O)COC(=O)COc1ccc(Cl)cc1)c1nc2ccccc2[nH]1 13.4%
COC(=O)c1ccc(C23CC4(C2)[C@H](CN(Cc2cccnc2)[C@@H]4c2ccccc2)C3c2ccc(Cl)nc2)cc1 (stereo partly specified) 17.2%
O=C(NCc1cn2ccsc2n1)Nc1ccc(Cl)cc1 7.03%
COCCCNc1nc2c(-c3cccc(C)c3)nnn2c2ccc(Cl)cc12 15.3%
O=C(Nc1ccc(OC(F)(F)F)cc1)c1ccc2c(c1)no[n+]2[O-] 13.3%
Cc1ccc(Nc2ccccc2N)cc1 3.92%
CN(C)CCCN(C(=O)c1ccc(S(=O)(=O)N2CCCc3ccccc32)cc1)c1nc2ccc(F)cc2s1 8.38%
O=C(NC1=CC(=O)c2ccccc2C1=O)c1ccccc1 7.9%
N#CC(C(=O)c1ccc(S(=O)(=O)N2CCCCCC2)cc1)c1nc2ccccc2[nH]1 (stereo unspecified) 6.41%
CN(C)C(CNC(=O)c1ccc(S(=O)(=O)NCc2ccco2)cc1)c1ccccc1 (stereo unspecified) 16.7%

activation, active:
Cc1ccc(OCC(=O)Nc2ccc(NC(=O)c3cccs3)cc2)c(C)c1 421%
CCc1ccc(C(CNc2nc(C(F)(F)F)nc3ccccc23)N(C)C)cc1 (stereo unspecified) 42.4%
Cc1ccc(S(=O)(=O)N(CC(=O)Nc2cccnc2)c2ccc(Br)cc2)cc1 20.6%
CCCC(=O)NC(C)C(c1cccs1)N1CCN(c2ccccc2)CC1 (stereo unspecified) 36.7%
CCOC(=O)c1c(C)[nH]c2c1-c1ccccc1C(=O)C2=O 18.7%
COc1ccc(SC[C@H](Cc2ccccc2)N2CCN(CCc3ccccc3)CCC2=O)cc1 28.3%
COc1cc(C(=O)OC(C)C(=O)NCC2CCCCC2)cc(NC(=O)c2ccco2)c1OC (stereo unspecified) 213%
CN(C)C(CNC(=O)Cc1ccc([N+](=O)[O-])cc1)c1ccccc1 (stereo unspecified) 164%
Cc1ccc(CN(C(=O)c2sc3ccccc3c2Cl)C2CCS(=O)(=O)C2)cc1 (stereo unspecified) 24.1%

From PubChem BioAssay AID504904 (The Scripps Research Institute Molecular Screening Center, 2011)
